# Tests used:
# Experiment in all cases: PBM binding z-score (relative to random genomic background probes); higher = stronger binding; sequences stand for … in GC…GCGATTGACAGCGTAGAATGAAGG
# [1] = tested on: PPARg:RXRa DBDmut IVT, anti-RXR (DBD mutation: RXRa K156A/R161A, NR concentration 270 nM, RXRa partner concentration 90 nM)
# Summary of the method: (§1)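 Antibodies against each partner of ligand-free nuclear receptor dimers (one per run) detected binding on custom Agilent 4×180K protein-binding microarrays after 1 h incubation. The double-stranded probes had 34-nt variable regions carrying direct-repeat seeds, single-nucleotide variants, half-site ablations and random human genomic background sequences. Binding z-scores, from regression-normalized fluorescence, use the random background probes as reference.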
# [2] = tested on: PPARg:RXRa IVT, anti-PPARg (NR concentration 270 nM, RXRa partner concentration 90 nM)
# Summary of the method: as §1
# [3] = tested on: PPARg DBDmut:RXRa IVT, anti-PPARg (DBD mutation: PPARg1 K132A/R137A, NR concentration 270 nM, RXRa partner concentration 90 nM)
# Summary of the method: as §1
# [4] = tested on: PPARg DBDmut IVT, anti-PPARg (DBD mutation: PPARg1 K132A/R137A, NR concentration 270 nM)
# Summary of the method: as §1
# [5] = tested on: PPARg homodimer (NR concentration 180 nM)
# Summary of the method: as §1
# [6] = tested on: PXR:RXRa (NR concentration 270 nM, RXRa partner concentration 90 nM)
# Summary of the method: as §1
# [7] = tested on: PXR homodimer (NR concentration 270 nM)
# Summary of the method: as §1
# [8] = tested on: RARa:RXR (NR concentration 270 nM, RXRa partner concentration 90 nM)
# Summary of the method: as §1
# [9] = tested on: RARa homodimer (NR concentration 270 nM)
# Summary of the method: as §1
# [10] = tested on: RARb:RXRa (NR concentration 270 nM, RXRa partner concentration 90 nM)
# Summary of the method: as §1
# [11] = tested on: RARb homodimer (NR concentration 270 nM)
# Summary of the method: as §1
# [12] = tested on: RARg:RXRa (NR concentration 270 nM, RXRa partner concentration 90 nM)
# Summary of the method: as §1
# [13] = tested on: RARg homodimer (NR concentration 270 nM)
# Summary of the method: as §1
# [14] = tested on: RXRa DBDmut IVT, anti-RXR (DBD mutation: RXRa K156A/R161A, NR concentration 90 nM)
# Summary of the method: as §1
# [15] = tested on: RXRa homodimer (NR concentration 180 nM)
# Summary of the method: as §1
# [16] = tested on: THRa:RXRa (NR concentration 90 nM, RXRa partner concentration 90 nM)
# Summary of the method: as §1
# [17] = tested on: THRa homodimer (NR concentration 90 nM)
# Summary of the method: as §1
# [18] = tested on: VDR homodimer (NR concentration 270 nM)
# Summary of the method: as §1
Sequence,PBM binding z-score [1],PBM binding z-score [2],PBM binding z-score [3],PBM binding z-score [4],PBM binding z-score [5],PBM binding z-score [6],PBM binding z-score [7],PBM binding z-score [8],PBM binding z-score [9],PBM binding z-score [10],PBM binding z-score [11],PBM binding z-score [12],PBM binding z-score [13],PBM binding z-score [14],PBM binding z-score [15],PBM binding z-score [16],PBM binding z-score [17],PBM binding z-score [18]
CCGAGTAGGTTATGTGGCATTCAGGCAACGGTGA,3.28,2.2,-0.431,-0.42,0.696,-0.298,-0.313,-0.131,0.978,0.573,0.908,0.273,0.223,0.434,0.208,0.162,0.415,0.153
TCTTGTAGAGCAAGCAGGTTAAGAAAGCCTGAGT,1.77,0.824,-0.533,-0.908,-0.862,-0.144,-0.157,-0.225,-0.639,-0.127,-0.297,-0.441,-0.538,-0.187,-0.0799,-0.2,-1.05,-0.461
CCTGCTAGGTCATTGGTCAGCTAAAGCAGCTCGC,3.86,3.73,0.135,-0.404,1.24,1.47,0.029,2.07,-0.492,3.97,3.25,3.88,4.43,3.02,2.61,2.79,1.24,1.27
TATACAGGGTCAAAGGCCAGAGCACGAATGTCGA,2.75,4.99,1.39,1.27,1.83,4.17,0.0861,5.31,0.94,4.36,3.57,5.66,5.23,3.1,6.87,3.46,0.672,2.9
GCATATAGGTAATACAAGGTGATAGTCCGATTGT,4.05,2.84,1.05,1.46,0.142,0.0575,-0.157,0.688,0.359,-0.103,-0.0222,0.537,0.59,0.172,0.526,3.48,0.413,-0.123
AGTCAAAGTTCAGGACGAGGTAGCGTAAAGCACG,-0.637,1.36,-0.194,-0.537,1.46,2.36,0.831,2.26,0.252,4.31,2.76,4.44,4.55,2.81,2.93,2.9,0.672,2.05
CCAAGCAGGCCAGGGTCACTCAAGCATTTCGCTT,0.264,0.738,-0.543,-1.4,1.53,2.65,-0.14,3.4,0.312,2.61,2.75,3.16,2.36,0.375,3.22,3,1.15,1.51
CGTCCAAGGTCAAGGTCATTGAAAGAGACTCGAA,3.44,5.03,0.777,-0.505,4.46,5.75,2.42,5.73,2.35,5.56,5.3,7.02,7.64,3.89,7.4,4.39,3.82,5.11
CGTCCAAGGTCAAGGTCAGTTAAAGAGACTCGAA,3.64,4.64,0.996,0.327,3.84,5.2,1.12,5.74,1.83,5.81,5.26,6.92,7.72,3.68,6.66,4.4,3.3,3.29
GGAACGAGGGCATCCGAGTTGATAGCATGGCGAT,2.9,2.23,-0.317,-0.705,-0.0747,3.67,0.048,0.949,-0.37,1.78,0.756,1.28,1.71,2.26,0.974,3.08,-0.359,2.33
CCGACTGGGGCAAAGGTTACTATACTCAGTACGA,4.92,5.73,-0.179,-0.335,1.41,1.93,-0.04,3.21,-0.0301,1.86,1.74,2.75,1.37,0.148,2.8,1.44,-0.197,0.164
CGAACTAGTTCAGAACAGGACAGTGAAGGATGAT,-0.157,-0.211,0.34,0.0845,-0.297,0.137,0.378,0.131,-0.252,0.618,0.329,0.335,0.706,1.18,0.233,1.8,-0.53,0.226
GCTGCTAGGTCAACGGATGGTCAGCTAAAGCTCG,4.91,3.99,0.0458,-0.872,1.84,1.21,-0.834,2.51,-0.435,4.19,3.51,4.98,5.24,1.17,2.82,2.51,0.887,0.0371
AGTCAAAGTTCACTAGGTAACATAAGATTCAGCT,2.79,5.27,1.65,1.65,3.16,4.33,3.16,2.97,2.25,4.79,3.84,4.96,5.9,4.29,3.76,2.08,0.138,4.22
ACTAGCATGCCAAGTTTGGGTCACTCAAACAAAG,-0.0858,0.673,-0.779,-0.563,0.0985,0.71,-0.444,1.14,-0.448,1.28,1.71,1.43,0.744,-0.167,0.674,2.19,0.882,0.673
TCTTGTAAATCAAAGGTTAAGAAAGCCGAAGCCT,1.48,1.25,0.212,0.506,1.05,1.42,-0.311,2.32,0.632,1.87,1.35,1.39,0.692,0.749,2.24,0.996,-0.284,-0.116

Sequence,PBM binding z-score [1],PBM binding z-score [2],PBM binding z-score [3],PBM binding z-score [4],PBM binding z-score [5],PBM binding z-score [6],PBM binding z-score [7],PBM binding z-score [8],PBM binding z-score [9],PBM binding z-score [10],PBM binding z-score [11],PBM binding z-score [12],PBM binding z-score [13],PBM binding z-score [14],PBM binding z-score [15],PBM binding z-score [16],PBM binding z-score [17],PBM binding z-score [18]
CGAACTAGGTCAGAACTGGACAGTGAAGGATGAT,6.94,7.08,2.69,3.66,1.37,0.313,-0.282,0.591,-0.224,2.71,1.62,2.49,3.05,0.459,1.3,1.13,-0.298,0.221
TCGAGTAGCTTAGTCGGGGCATTCAGCCAACATA,0.289,-0.763,-1.22,-0.887,-1.34,-0.503,-1.1,-0.495,-0.83,-0.355,-0.405,-0.536,-1.05,-0.135,-0.559,-0.289,-0.688,-0.534
TCGAGTAGGTTGCCAATGGGGCATTCAGCTTTCT,0.771,0.26,-0.582,-1.2,-1.09,-0.544,-1.13,-0.717,-1.42,-0.201,-0.36,-0.509,-0.841,0.244,-0.482,-0.51,-0.951,-0.846
TCATATATGTAAAAGGTGAAAGTCGGTGTGGTAA,2.46,2.83,0.873,0.794,1.98,1.21,-0.143,1.85,1.14,1.9,1.67,1.18,0.788,1.48,1.79,1.36,0.104,0.0436
CAAACTAGGTCAAAGGTCTAAGTCGAGCCAACCA,8.53,8.69,8.12,5.58,7.53,3.11,0.0192,4.84,0.718,3.91,2.9,4.76,4.45,1.96,4.93,3,0.688,1.09
TGTCAAAGTTCAAAGGTAACATAAGTATCCACAC,0.298,4.93,1.53,2.04,3.31,5.72,4.18,6.28,1.65,5.24,3.83,6.56,6.03,4.43,6.86,3.53,0.27,4.17
ACTTACGGGTCAACGAGGTTATAGAACGCGTATA,3.53,4.42,1.71,1.43,1.66,5.08,2.8,4.99,0.996,4.35,3.89,5.69,5.34,2.56,6.54,4.21,1.21,3.53
CGAACTAGGCCATTGACAGGACAGTGAATAGTAA,6.87,5.51,1.09,0.545,0.245,-0.291,0.0591,-0.304,-0.0299,0.565,0.319,0.281,0.586,0.349,0.0322,0.198,-0.102,-0.193
ATCTTTAGGTAAAGTTCAGTGAAAGATCGATAGA,1.08,1.4,0.514,1.26,0.959,2.02,1.36,1.27,0.483,2.65,2.48,1.99,2.45,1.71,1.15,1.52,0.0896,1.95
AGAAAGAGGTTACCAAAGATCAGGGAAACGCTTG,1.97,1.94,0.516,0.104,0.75,1.82,-0.238,2.63,0.245,2.62,1.03,2.51,1.84,0.282,3.17,1.91,-0.577,-0.0812
AGAATGAGGTTACCAAAGATTAGGGAAACGCTTG,4.05,3.59,1.65,0.534,0.398,1.15,-0.168,1.88,0.039,2.06,0.628,1.99,1.59,0.929,2.53,2.69,0.581,0.29
CCTATTAGTTGACCATTAGGGCAACCGAAGCTCG,1.18,1.3,-0.00387,0.76,1.65,0.111,0.563,0.412,1.35,1.04,1.68,0.667,0.891,0.456,0.374,0.945,0.78,0.844
AGAATCAGGTTATACGTAGATCAGGGAAGAAAGT,3.66,2.1,1.47,0.861,0.756,0.61,0.471,0.799,0.86,0.961,0.65,0.789,0.919,0.474,0.757,1.17,0.768,0.381
ATACCAAGGTGATCGAGAGGTCGTTGATACTAAC,0.406,1.39,0.441,0.884,1.08,2.91,1.12,2.04,0.692,1.56,1.77,2.91,1.06,0.829,1.71,2.59,0.902,1.98
ACTATTAGTTGATACGAGGGCAACCGATAGGTTG,0.641,1.17,1.01,1.4,0.764,1.34,0.799,0.922,0.828,1.28,1.59,1.03,0.921,1.04,0.536,2.55,0.673,0.979

# Source: the supplement of paper PMC6555819
